Screening results: PubChem BioAssay, several laboratories
Compounds with a hit are over-represented: about 1.7% of the library has one in this group of screens.
LYPLA2 counter – LYPLA2 (human) inhibition in PME1 counter-screen; inhibition, % at 5.9 µM; O95372; recombinant LYPLA2, FP-Rh probe fluorescence polarization; hit rate 0.38% among 320,000;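 active means inhibition above the screen-wide mean plus 3 SD, limit set per campaign, cut at about 26% in these data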;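 further: 0% = LYPLA2 with DMSO and 100% = wells lacking LYPLA2 enzyme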
LYPLA1 counter – counter-screen for PME1 inhibitors: inhibitors of human LYPLA1; recombinant LYPLA1, FP-Rh probe fluorescence polarization; hit rate 0.16% among 320,000; inhibition, % at 5.9 µM; O75608;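 active means inhibition above the mean of all tested compounds plus 3 SD, set per campaign, cut at about 14% in these data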;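 further: inhibitors block serine hydrolase probe labeling of LYPLA1 so polarization falls; 0% = enzyme with DMSO and 100% = wells lacking LYPLA1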
p97 ATPase inh – inhibitors of human p97 ATPase. P55072. recombinant p97 ATPase, Kinase-Glo ATP luminescence, 3 h. inhibition, % at 8 µM. hit rate 0.42% among 220,000; in the data active means inhibition above about 15%;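 further: 0% = DMSO vehicle and 100% = wells lacking enzyme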
Target sequence (P55072 whole entry, looked up): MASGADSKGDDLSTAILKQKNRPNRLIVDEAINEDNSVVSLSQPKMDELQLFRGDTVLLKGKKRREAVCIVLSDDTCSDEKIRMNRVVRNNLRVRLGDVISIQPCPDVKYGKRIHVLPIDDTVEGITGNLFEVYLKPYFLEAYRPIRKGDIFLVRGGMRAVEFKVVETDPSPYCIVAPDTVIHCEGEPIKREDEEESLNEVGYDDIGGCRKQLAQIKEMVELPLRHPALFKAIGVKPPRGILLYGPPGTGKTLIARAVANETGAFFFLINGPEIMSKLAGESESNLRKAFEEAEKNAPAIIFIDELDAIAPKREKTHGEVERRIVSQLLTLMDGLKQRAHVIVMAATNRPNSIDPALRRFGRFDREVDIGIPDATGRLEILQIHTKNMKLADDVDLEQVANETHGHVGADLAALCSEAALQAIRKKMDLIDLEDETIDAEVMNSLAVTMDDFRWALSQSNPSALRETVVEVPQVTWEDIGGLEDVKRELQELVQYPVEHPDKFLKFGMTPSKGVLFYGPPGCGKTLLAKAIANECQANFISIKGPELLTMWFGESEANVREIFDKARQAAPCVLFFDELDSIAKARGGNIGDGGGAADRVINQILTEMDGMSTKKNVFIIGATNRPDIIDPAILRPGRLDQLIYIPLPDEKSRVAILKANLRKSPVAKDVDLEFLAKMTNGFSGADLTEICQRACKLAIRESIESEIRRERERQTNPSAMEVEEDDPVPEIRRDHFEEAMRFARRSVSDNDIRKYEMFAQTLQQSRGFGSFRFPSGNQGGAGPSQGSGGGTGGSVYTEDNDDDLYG
Hck-Nef inh – inhibitors of human Hck kinase activated by Nef; inhibition, % at 20 µM; Recombinant Hck-YEEI plus Nef, Z-Lyte FRET kinase assay; hit rate 0.68% among 220,000; P08631; AID 463187;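 active means Hck-Nef kinase inhibition above about 50%, limit read from the data; inactive means inhibition below that limit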;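 further: 0% = DMSO with Hck plus Nef and 100% = Hck alone without Nef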
PREPL inh – inhibitors of human prolyl oligopeptidase-like enzyme PREPL | inhibition, % at 5.96 µM | hit rate 0.68% among 320,000 | Q4J6C6 | recombinant PREPL, fluorescence polarization activity-based probe; in the data active means inhibition above about 43%;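 further: 0% = enzyme with DMSO and 100% = wells lacking enzyme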
Rin1 Abl inh – inhibitors of human Rin1-Abl protein interaction; hit rate 0.4% among 360,000; TR-FRET Rin1/Abl binding, biochemical; inhibition, % at 7.35 µM; in the data active means inhibition above about 5%, passing the limit was not always enough
LYPLA2 conf – LYPLA2 (human) inhibition, confirmation counter-screen; hit rate 72% among 1,100; inhibition, % at 5.9 µM; AID 2232; shares compounds with LYPLA2 counter; recombinant LYPLA2, FP-Rh probe fluorescence polarization;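 active means mean inhibition across replicates above the hit cutoff set in the primary screen, cut at about 26% in these data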;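 further: blocked labeling of the enzyme by serine hydrolase FP-Rh probe lowers polarization; 0% = enzyme with DMSO and 100% = wells lacking LYPLA2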
LYPLA2 gel ABPP – LYPLA2 (human) inhibition, late stage results. hit rate 30% among 150. AID 652029. shares compounds with LYPLA2 counter. inhibition, % at 20 µM. rhLYPLA2 in mouse brain proteome, gel ABPP FP-Rh;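 active means inhibition of LYPLA2 enzyme probe labeling above about 50%, limit read from the data; inactive means inhibition below that limit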;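 further: loss of FP-Rh probe labeling of the LYPLA2 gel band measured as band density; 0% = DMSO only control band and 100% = blank gel background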
The depositor's hits bear a star; . = no result shown.

SMILES | LYPLA2 counter | LYPLA1 counter | p97 ATPase inh | Hck-Nef inh | PREPL inh | Rin1 Abl inh | LYPLA2 conf | others
O=C(CCCN1C(=O)c2cccc3cccc(c23)C1=O)N1CCN(c2ccccc2O)CC1 | 49* | 8 | 2 | 2 | -52 | -7 | 49*
CC(=O)c1ccc(N2CCN(C(=O)c3ccc(OCc4c(C)noc4C)cc3)CC2)cc1 | 37* | -4 | -1 | 5 | 9 | 0 | 28*
CC(C)(C)c1ccc(-c2n[nH]c(=S)n2CC2CCCO2)cc1 (stereo not given) | 5 | -1 | 4 | 17 | 4 | 0 | .
COc1ccc(N2CCN(C(=O)CCNC(=O)c3ccc(C(C)(C)C)cc3)CC2)cc1 | 6 | -3 | -4 | 23 | 16 | 1 | .
Cc1ccc(C)c(C(=O)OCC(=O)NC(=O)NCc2ccccc2)c1 | . | . | . | . | . | -3 | .
COC(=O)C1=C(CS(=O)(=O)c2ccccc2)NC(=O)NC1c1ccc(OC)c(OC)c1 (stereo not given) | 32* | -2 | . | . | -3 | -3 | -1
CN(C(=O)c1ccc(NC(=O)Cc2ccc(NC(=O)C3CCCN(C(=O)C4CCC4)C3)cc2)cc1)C1CC1 (stereo not given) | 66* | 4 | . | . | 4 | 10 | 61* | LYPLA2 gel ABPP=41
Cc1ccccc1C(=O)N1CCC(C(=O)Nc2ccc(S(=O)(=O)N3CCOCC3)cc2)CC1 | 3 | 1 | . | . | 3 | -2 | .
c1ccc(Nc2nc(NCC3CCCO3)c3ccccc3n2)cc1 (stereo not given) | -5 | 0 | 10 | 13 | 9 | 2 | .
O=C(Nc1ccc(N2CCOCC2)c2nonc12)C1CCCC1 | 1 | 0 | 2 | -11 | 2 | -8 | .
COc1ccc(Oc2ccc(N/C=C3\CCCC3=O)cc2)cc1 | 39* | 7 | 5 | 2 | 6 | -1 | 37*
O=C(O)CSc1cc(NS(=O)(=O)c2ccc(Cl)cc2)c2ccccc2c1O | 28* | 4 | . | . | 8 | 6 | 13
Cc1ccc2c(CN3CCC(C)CC3)cc(=O)oc2c1C | . | . | . | . | . | 0 | .
O=C(NNC(=O)c1cccnc1)NC1CCCCC1 | 2 | -4 | -4 | 13 | 7 | 1 | .
Cc1ccc(C(=O)N2CCN(C)CC2)cc1S(=O)(=O)N1CCCCCC1 | 27* | 1 | . | . | 4 | 0 | -4
CC1CCN(C(=O)COC(=O)Cn2cnc3ccccc32)CC1 | . | . | . | . | 7 | 5 | .
Cc1ccc(Nc2c([N+](=O)[O-])cc(C(=O)N3CC(=O)Nc4ccccc43)cc2[N+](=O)[O-])c(C)c1 | 27* | 0 | 6 | 0 | -102 | -3 | 28*
Cn1cc(C(=O)NCCN2CCN(c3cccc(Cl)c3)CC2)c2c3ccccc3n(C)c2c1=O | 26* | 7 | 3 | -4 | 46* | -6 | 35*
CCOC(=O)N1CCN(C(=O)c2ccc(Cn3c(=S)[nH]c4cc(C(=O)OC)ccc4c3=O)cc2)CC1 | 29* | 3 | . | . | 2 | -3 | 19
CCc1nnc(NS(=O)(=O)c2ccc(NC(=S)NC(=O)/C=C/c3ccc([N+](=O)[O-])cc3)cc2)s1 | 67* | 1 | 9 | 14 | -2 | -3 | 77* | LYPLA2 gel ABPP=37
COc1ccccc1CNC(=O)CCNS(=O)(=O)c1cc(Br)cnc1N | 4 | 1 | . | . | 1 | -1 | .
Cc1nn(-c2ccccc2)c(Cl)c1/C=N/Nc1ccc(S(=O)(=O)Nc2ccccc2C(=O)O)cc1[N+](=O)[O-] | 28* | 1 | -15 | 16 | 38 | -3 | 13
COc1ccc(S(=O)(=O)N2CCC(CN3C(=O)c4cccc5cccc(c45)C3=O)CC2)cc1 | 5 | -2 | 6 | 0 | 6 | -3 | .
COc1cc(C(=O)OC(C)C(=O)NC(=O)NC2CCCCC2)ccc1OC(F)F (stereo not given) | -3 | 1 | . | . | 14 | 2 | .
COC(=O)c1ccc(C(=O)N2CCCC(N3CCN(c4ccc(F)cc4)CC3)C2)nc1 (stereo not given) | 2 | 1 | . | . | 17 | 1 | .
SMILES | LYPLA2 counter | LYPLA1 counter | p97 ATPase inh | Hck-Nef inh | PREPL inh | Rin1 Abl inh | LYPLA2 conf | others
COc1cccc(-c2cc(C(=O)Nc3c(C)nn(Cc4ccccc4C)c3C)no2)c1 | 45* | 6 | -5 | 3 | 1 | 1 | 48*
O=C1c2ccc(Oc3ccc([N+](=O)[O-])cc3)cc2C(=O)N1CCCO | 46* | 4 | . | . | 19 | 0 | 50*
Cc1nn(C)cc1CN(C)C(=O)c1nn2c(c1Cl)NC(c1cccs1)CC2C(F)(F)F (stereo not given) | 0 | -1 | -1 | 2 | 10 | 0 | .
CNC(=O)COC(=O)c1cc2c(C)nn(-c3ccc(F)cc3)c2s1 | 3 | 2 | 0 | 0 | 0 | -1 | .
CCCCCCC[N+](CC)(CC)CCCCc1ccc(Cl)cc1 | 35* | 2 | . | . | 26 | 3 | 30*
CC(C)N=c1scc(-c2ccco2)n1/N=C/c1ccc(O)c(O)c1 | -16 | -12 | -5 | 1 | 10 | 2 | .
COc1ccc(N/C=C(\C#N)c2ccc(OCCCF)cc2)cc1 | 73* | 6 | -4 | -2 | 9 | -1 | 61* | LYPLA2 gel ABPP=37
COc1cc(/C=C2/NC(=O)N(Cc3ccccc3F)C2=O)ccc1Oc1ccc([N+](=O)[O-])cn1 | 62* | -2 | 6 | 2 | 3 | -6 | 72*
O=C(CC1SC(N2CCCC2)=NC1=O)Nc1ccc(C(=O)N2CCN(c3cccc(Cl)c3)CC2)cc1 (stereo not given) | 30* | 0 | . | . | -2 | 4 | 62* | LYPLA2 gel ABPP=38
CCOc1cccc(/C=N/NC(=S)Nc2cc(S(=O)(=O)N3CCOCC3)ccc2N2CCOCC2)c1O | 34* | 2 | 6 | -4 | 22 | -3 | 43*
Cc1noc(C)c1C(=O)N1CCCC(N2CCN(c3cccc(C(F)(F)F)c3)CC2)C1 (stereo not given) | 30* | 3 | . | . | 15 | -5 | 24
CN(CC(=O)O/N=C(\N)c1ccc([N+](=O)[O-])cc1)S(=O)(=O)c1ccccc1 | 29* | -1 | -5 | 0 | -31 | 0 | 18
CCOC(=O)C1=C[C@@H](C(C)C)N(S(=O)(=O)c2ccc(C)cc2)[C@H]1c1ccccc1F | . | . | . | . | . | 5 | .
COc1ccc(C(=O)N/C(=C\c2cccc3ccccc23)C(=O)N2CCN(C)CC2)cc1 | 2 | -3 | . | . | 4 | 0 | .
COCC(=O)N/N=C\c1ccccc1OC/C=C/c1ccccc1 | 50* | 2 | . | . | 12 | 0 | 42*
COc1ccc(CCNC(=O)c2cccc(Br)c2)cc1OC | 8 | 3 | . | . | -5 | -2 | .
